According to PubChem BioAssay (NCATS):
Inconclusive results are not listed. Entries that show only a call come without a potency. Values without a mark were called inactive. Active and inactive are the calls of the source. Calls come from the whole dose curve; as a rule, active = well fitted inhibition curve with a large enough effect; inconclusive = small, poorly fitted or top-dose-only effect; inactive = flat fitted curve, though single readings scatter.

Biological target: Calcium and integrin-binding protein 1 (Homo sapiens) (UniProt Q99828)
Sequence (Q99828 whole entry, looked up): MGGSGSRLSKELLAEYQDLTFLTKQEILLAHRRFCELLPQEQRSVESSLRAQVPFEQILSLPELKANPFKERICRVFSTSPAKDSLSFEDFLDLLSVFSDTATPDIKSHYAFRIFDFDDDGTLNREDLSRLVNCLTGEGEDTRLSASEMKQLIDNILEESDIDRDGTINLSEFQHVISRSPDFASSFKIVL
Experiment: Primary qHTS for Identification of Calcium Integrin Binding Protein 1 (CIB1) Competitor (AID 1508620);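 note: GST tagged CIB1 binding a fluorescein labelled alphaIIb integrin peptide tracer; top concentration of the series differs between compounds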
Conditions: CIB1-GST / FITC-alphaIIb peptide fluorescence polarization; series mostly up to 57.7 µM
In short: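 Fluorescence polarization competition: CIB1-GST (1 uM final) preincubated with compound 15 min at room temperature, then FITC-labeled alphaIIb peptide (100 nM final) added for another 15 min. Polarization read at Ex 480/Em 540.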

Compound | Potency | activity change, negative = inhibition
CC1=CC(=O)C2C(C)(C)CC(O)CC2(C)C1CO (stereo not drawn) | inactive | 
C=CC(C)(CC/C=C(\C)CC/C=C(\C)CC(O)/C=C(\C)C(=O)O)O[C@@H]1O[C@H](CO)[C@@H](O)[C@H](O)[C@H]1O[C@@H]1O[C@H](CO)[C@@H](O)[C@H](O)[C@H]1O (stereo partly drawn) | inactive | 
CC1CCC2C(C(=O)O)=CC3C(O)C(C)(C)CC123 (stereo not drawn) | inactive | 
C[C@@H]1C[C@H]2[C@@H]3CCC4=CC(=O)C=C[C@]4(C)[C@@]3(F)[C@@H](O)C[C@]2(C)[C@@]1(O)C(=O)COP(=O)(O)O | inactive | 
CCC(C)C(=O)O[C@@H]1[C@@H](O)[C@@H](O[C@H]2O[C@H](CO)[C@@H](O)[C@H](O)[C@H]2O)O[C@H](CO)[C@H]1O (stereo partly drawn) | inactive | 
COc1cc2c(cc1OC)CN(C(=O)[C@@H](NCc1ccncc1)C(C)(C)C)CC2 | inactive | 
CC(O)C(O)/C=C/C=C/C(=O)O[C@@H]1C=C2COC(=O)[C@]2(O)[C@@]2(C)CCCC(C)(C)C12 (stereo partly drawn) | inactive | 
C=CC1(C)CC2=CCC3C(C)(C(=O)O)CCCC3(C)C2CC1OC(C)=O (stereo not drawn) | inactive | 
COC(=O)C1=COC(OC2OC(CO)C(O)C(O)C2O)C2C1CC(OC(=O)C(O)CC(=O)O)C2C (stereo not drawn) | inactive | 
C=C(C)C(=O)O[C@H]1C[C@@](C)(OC(C)=O)[C@@]2(O)CC[C@@](C)(O)[C@H](OC(C)=O)[C@@]23OC(=O)C(COC)=C13 | inactive | 
O=C(NCc1ccc(OC(F)(F)F)cc1)C1c2ccccc2C(=O)N1C1CCOCC1 (stereo not drawn) | inactive | 
CC(=O)OC(CSC1CCC(=O)OC(C)CCC(=O)C1)C(=O)O (stereo not drawn) | inactive | 
CC(C(=O)O)C1CCC2(C)C3C(=O)C=C4C(CCC(=O)C4(C)C)C3(C)CCC12C (stereo not drawn) | inactive | 
COC1CC(OC2CCC3(C)C(=CCC4C3CCC3(C)C(C(C)O)CCC43O)C2)OC(C)C1OC1OC(C)C(OC2OC(COC3OC(COC4OC(CO)C(O)C(O)C4O)C(O)C(O)C3O)C(O)C(O)C2O)C(OC)C1O (stereo not drawn) | inactive | 
COc1cc(/C=C/C(=O)OC2CC(OC(C)=O)C(OC(C)=O)C3C2CCC2C(=O)OC(c4ccoc4)CC23C)ccc1O[C@@H]1O[C@H](CO)[C@@H](O)[C@H](O)[C@H]1O (stereo partly drawn) | inactive | 
C=C1[C@@H]2[C@H]3OC(=O)C(=C)[C@@H]3CC[C@@](C)(O)[C@@H]2C[C@@H]1O[C@@H]1O[C@H](CO)[C@@H](O)[C@H](O)[C@H]1O | inactive | 
COC(=O)CC1(O)C(=O)Nc2ccccc21 (stereo not drawn) | inactive | 
CO[C@@H]1CC[C@H](OC[C@]2(COC(=O)c3ccc(C)[nH]3)[C@H](OC(C)=O)CC[C@@]3(C)[C@@H]4CC=C(C)[C@@H](C5=C(O)C(=O)OC5O)[C@]4(C)CC[C@@H]32)O[C@H]1C (stereo partly drawn) | inactive | 
CC[C@H]1OC(=O)C[C@@H](O)[C@H](C)[C@@H](O[C@@H]2O[C@H](C)[C@@H](O)[C@H](N(C)C)[C@H]2O)[C@@H](CCN2C[C@H](C)C[C@H](C)C2)C[C@@H](C)C(=O)/C=C/C(C)=C/[C@@H]1CO[C@@H]1O[C@H](C)[C@@H](O)[C@@H](OC)[C@H]1OC | inactive | 

Compound | Potency | activity change, negative = inhibition
CC(C)C1(O[C@@H]2O[C@H](CO)[C@@H](O)[C@H](O)[C@H]2O)CC=C(CO)CC1 (stereo partly drawn) | inactive | 
O=C(/C=C/c1ccc(O)cc1)OC[C@]12O[C@H]1[C@@H](O)[C@@H]1C=CO[C@@H](O[C@@H]3O[C@H](CO)[C@@H](O)[C@H](O)[C@H]3O)[C@@H]12 | inactive | 
CC/C=C/CC1=C(CCCCCCCC(=O)O)CCC1=O | inactive | 
CC1CCC2(C(=O)OC3OC(COC4OC(CO)C(O)C(O)C4O)C(O)C(O)C3O)CCC3(C)C(=CCC4C5(C)CCC(O)C(C)(C(=O)O)C5CCC43C)C2C1(C)O (stereo not drawn) | inactive | 
COc1ccc(C(OC2OC(CO)C(O)C(O)C2O)C(C)O)cc1 (stereo not drawn) | inactive | 
COc1c(C)c2c(c(O)c1C/C=C(\C)CC/C=C(\C)CCC(=O)O)C(=O)OC2 | inactive | 
C/C=C(\C)C(=O)O[C@H]1[C@H](O)[C@]2(COC(C)=O)[C@H](O)C[C@]3(C)C(=CCC4[C@@]5(C)CC[C@H](O[C@@H]6O[C@H](C(=O)O)[C@@H](O[C@@H]7O[C@H](CO)[C@@H](O)[C@H](O)[C@H]7O)[C@H](O)[C@H]6O[C@@H]6O[C@H](CO)[C@@H](O)[C@H](O)[C@H]6O)[C@](C)(CO)C5CC[C@]43C)[C@@H]2CC1(C)C (stereo partly drawn) | inactive | 
COc1cc(/C=C/C(=O)OC2CC3CCC2(C)C3(C)C)ccc1O (stereo not drawn) | inactive | 
C[C@@H]1O[C@@H](O[C@H]2[C@H](O[C@H]3[C@H](O[C@H]4CC[C@@]5(C=O)C(CC[C@]6(C)C5CC=C5C7CC(C)(C)C[C@@H](O)[C@]7(C)CC[C@]56C)C4(C)C)O[C@H](C(=O)O)[C@@H](O)[C@@H]3O)OC[C@@H](O)[C@@H]2O)[C@H](O)[C@H](O)[C@H]1O (stereo partly drawn) | inactive | 
OC[C@H]1O[C@@H](Oc2cc(O)cc(-c3cc4ccc(O)cc4o3)c2)[C@H](O)[C@@H](O)[C@@H]1O | inactive | 
CC1(C)C(O)CCC2(C)C1C(O)C=C1COC(=O)C12O (stereo not drawn) | inactive | 
COc1ccc(/C=C/C(=O)O[C@H]2[C@@H]3C=CO[C@@H](O[C@@H]4O[C@H](CO)[C@@H](O)[C@H](O)[C@H]4O)[C@@H]3[C@@]3(CO)O[C@@H]23)cc1O | inactive | 
C[C@H]1C[C@H]2[C@@H]3CCC4=CC(=O)C=C[C@]4(C)[C@@]3(F)[C@@H](O)C[C@]2(C)[C@@]1(O)C(=O)COP(=O)(O)O | inactive | 
CC(=O)O[C@@H]1[C@@H](OC(=O)/C=C/c2ccccc2)[C@H](C)O[C@@H](O[C@H]2[C@@H]3C=CO[C@@H](O[C@@H]4O[C@H](CO)[C@@H](O)[C@H](O)[C@H]4O)[C@@H]3[C@@]3(CO)O[C@@H]23)[C@@H]1OC(C)=O | inactive | 
CC(C)(O)C1CC=C(C(=O)OCC2OC(Oc3c(O)cc(C(=O)O)cc3O)C(O)C(O)C2O)CC1 (stereo not drawn) | inactive | 
CC1(C)O[C@]23C[C@H]1C[C@H](OC(=O)c1ccoc1)[C@]2(C)[C@@H](OC(=O)c1ccoc1)CCC3(C)O (stereo partly drawn) | inactive | 
C=CC(C)(O)CC/C=C(\C)C(=O)OC1CC2(C(=O)O)CCC3(C)C(=CCC4C5(C)CCC(OC6OC(COC7OCC(O)C(O)C7O)C(O)C(OC7OCC(O)C(O)C7O)C6OC6OC(CO)C(O)C(O)C6OC6OCC(O)C(O)C6O)C(C)(C)C5CCC43C)C2CC1(C)C (stereo not drawn) |  | -4.39% [at 12.4 µM]
COc1ccc2c(c1)OC[C@]1(O)c3cc4c(cc3O[C@H]21)OCO4 | inactive | 
C/C=C/C=C/C=C/C(=O)O[C@@H]1[C@@H](OC)C2=C(C(=O)N(C(C)C(=O)O)C2)[C@@]2(C)CCCC(C)(C)[C@H]12 (stereo partly drawn) | inactive | 
